By AC50 is commonly meant the midpoint of the concentration-response curve, whichever way the signal moves.

Records with an inconclusive call do not appear. Calls of active or inactive are those of the source. The calls were made as follows: active = hit-call score of the fitted dose curve at least 0.9, where 1 is the maximum; inconclusive = response in the unintended direction; inactive = score below 0.9.

Read-out in this assay: Cytochrome P450 2B6 (Homo sapiens) (UniProt P20813)
Briefly: CLD_CYP2B6_24hr: CellzDirect (CLD) Gene Expression Assay for xenobiotic metabolism (CYP2B6) at 24 hours (AID 2283686). How it is done:
CLD_24hr is a cell-based, multiplexed-readout assay that uses hepatocyte, a human liver primary cell, with measurements taken at 24 hours after chemical dosing in a 96-well plate.CLD_CYP2B6_24hr is one of 16 assay component(s) measured or calculated from the CLD_24hr assay. It is designed to make measurements of mRNA induction, a form of inducible reporter, as detected with chemiluminescence signals by Quantitative Nuclease Protection Assay (qNPA) technology.Data from the assay component CLD_CYP2B6_24hr was analyzed at the endpoint, CLD_CYP2B6_24hr, in the positive analysis fitting direction relative to DMSO as the negative control and baseline of activity. Using a type of inducible reporter, gain-of-signal activity can be used to understand changes in the reporter gene as they relate to the gene CYP2B6. Furthermore, this assay endpoint can be referred to as a primary readout. To generalize the intended target to other relatable targets, this assay endpoint is annotated to the cyp intended target family, where subfamily is xenobiotic metabolism.
Human hepatocyte cultures were treated daily for two consecutive days with fresh dosing solutions containing appropriate concentrations of the 320 ToxCast chemicals (chemical identities were blinded to CellzDirect and other ToxCast collaborators), vehicle control (0.2% DMSO), and positive control inducers as summarized in Table 1. Due to the large number of treatment groups and chemicals examined, the ToxCast chemicals were divided into two groups (spanning two independent cultures of hepatocytes from separate donor preparations (Hu778: ToxCast plates 1 and 2; Hu776: ToxCast plates 3 and 4). Each preparation of human hepatocyte cultures was treated with respective vehicle control, medium only control, set of six positive controls/reference chemicals for the five hepatic receptor pathways, and a subset of eight of the ToxCast chemicals (indoxacarb, pyrithiobac-sodium, norflurazon, cyhalofop-butyl, methomyl, thiram, acetochlor, and propiconazole). These replicate data, coupled with internal replicates designed within the blinded ToxCast chemical library, provided additional data to evaluate interindividual differences between hepatocyte preparations and their potential impact on chemical profiles.Cell morphology and integrity were evaluated using phase-contrast microscopy as an indicator of hepatocyte cell health (Tyson & Green, 1987). Cultures for each treatment group (i.e., media, vehicle [0.2% DMSO], positive control inducers [multiple concentrations], and the ToxCast chemicals [multiple concentrations]) were observed and cell morphology was assessed relative to vehicle control cultures at each harvest time point (0, 6, 24, or 48 h). […] Images were evaluated at the conclusion of the study to assess changes in cell integrity and account for the effects of chemical exposure on uncharacteristic changes in concentration-dependent gene expression profiles. The results from these determinations of apparent cytotoxicity were annotated (yes/no) alongside the corresponding qNPA data for reference.At the conclusion of each treatment period, hepatocyte cultures (96-well) were washed with 1 volume of HBSS, lysed by addition of 25 ul ArrayPlate lysis buffer (HTG, Tucson, AZ), and 70 ul/well of Denaturation Oil, denatured by incubation at 95C for 10 min, and frozen at approximately -70C until analysis by nuclease protection assay (qNPA) (Roberts et al., 2007). For qNPA analysis, cell lysates were thawed at 50C for approximately 30 min, qNPA probes were added, and samples were incubated at 95C for 10 min to begin the detection process by denaturing the target RNA, dissociating the duplexes and secondary structure hybridization. At the conclusion of the hybridization period, S1 nuclease reagent was added to each sample to digest all nonprotected nucleotides at 50C for 60-90 min. […]
As to `CCOc1cc(C(C)(C)C)ccc1C1COC(c2c(F)cccc2F)=N1` (stereo not given), the concentration at half-maximal activity (AC50) is 1.9 µM (active).

Consider `C=CCOC(=O)C(C)(C)OC(=O)c1cc(-n2c(=O)cc(C(F)(F)F)n(C)c2=O)ccc1Cl`, for which the AC50 was 0.173 µM (active).

For the compound `Nc1cnn(-c2ccccc2)c(=O)c1Cl`, the result was inactive.

Take `CS(=O)(=O)c1ccc(C(=O)C2C(=O)CCCC2=O)c([N+](=O)[O-])c1`: the compound was called inactive.

For `N#Cc1c[nH]cc1-c1cccc2c1OC(F)(F)O2`, the AC50 is 3.97 µM (active).

`COc1ccc(-c2ccccc2)cc1NNC(=O)OC(C)C`: the concentration at half-maximal activity (AC50) was 4.09 µM (active).

On to `CS(=O)(=O)c1cc(C(F)(F)F)ccc1C(=O)c1cnoc1C1CC1`, for which the AC50 was 6.01 µM (active).

In the case of `Clc1nc(Cl)nc(Nc2ccccc2Cl)n1`, the compound was classed as inactive.

In the case of `CNC(=O)N(C)c1nnc(C(C)(C)C)s1`, the call was inactive.

For the compound `COC(=O)N(C(=O)N1CO[C@@]2(C(=O)OC)Cc3cc(Cl)ccc3C2=N1)c1ccc(OC(F)(F)F)cc1`, the half-maximal activity concentration (AC50) was 1.9 µM (active).

`CCN(CC)c1nc(C)cc(OP(=S)(OC)OC)n1`: the AC50 was 0.902 µM (active).

Consider `CCN(CC)C(=O)C(C)Oc1cccc2ccccc12` (stereo not given), for which the result was inactive.

With `COC(=O)NS(=O)(=O)c1ccc(N)cc1`, the outcome was inactive.

Turning to `Cc1c(COC(=O)[C@@H]2[C@H](/C=C(\Cl)C(F)(F)F)C2(C)C)cccc1-c1ccccc1`, the concentration at half-maximal activity (AC50) is 4.37 µM (active).

On to `C=C(C)CN(CC)c1c([N+](=O)[O-])cc(C(F)(F)F)cc1[N+](=O)[O-]`, for which the compound was classed as inactive.

`COP(=S)(OC)SCn1nnc2ccccc2c1=O`: the AC50 was 4.46 µM (active).

Take `O=P(O)(O)CCCl`: the result was inactive.

Take `CCC(C)n1c(=O)[nH]c(C)c(Br)c1=O` (stereo not given): the AC50 was 1.56 µM (active).

With `CC(C)NC(=O)N1CC(=O)N(c2cc(Cl)cc(Cl)c2)C1=O`, the half-maximal activity concentration (AC50) is 10.4 µM (active).

For the compound `COCC(=O)N(c1c(C)cccc1C)C(C)C(=O)OC` (stereo not given), the half-maximal activity concentration (AC50) was 4.09 µM (active).

As for `CC1(C)CON(Cc2ccccc2Cl)C1=O`, the AC50 is 20 µM (active).

In the case of `CNC(=O)Oc1cccc2ccccc12`, the AC50 is 7.28 µM (active).

In the case of `CN=C=S`, the result was inactive.

Consider `CC(C)N1C(=O)N(c2ccccc2)CSC1=NC(C)(C)C`, for which the AC50 is 4.23 µM (active).

Regarding `COCC(C)N(C(=O)CCl)c1c(C)csc1C` (stereo not given), the AC50 was 11.9 µM (active).

Consider `CC1(C)C(C(=O)OC(C#N)c2cccc(Oc3ccccc3)c2)C1(C)C` (stereo not given), for which the AC50 is 4.44 µM (active).

`O=c1n(Cl)c(=O)n(Cl)c(=O)n1Cl`: the result was inactive.

For the compound `CC1(C)C(C=C(Cl)Cl)C1C(=O)OC(C#N)c1cccc(Oc2ccccc2)c1` (stereo not given), the concentration at half-maximal activity (AC50) was 4.4 µM (active).

With `COc1cc(Cl)c(OC)cc1Cl`, the AC50 was 0.598 µM (active).

With `CCCN(CC)CC1COC2(CCC(C(C)(C)C)CC2)O1` (stereo not given), the AC50 is 9.21 µM (active).

For `COP(=O)(OC)O/C(C)=C/C(=O)N(C)C`, the compound was called inactive.

As for `O=C(O)c1c(Cl)ccc2cc(Cl)cnc12`, the outcome was inactive.

For `CCOC(=O)C(C)OC(=O)c1cc(Oc2ccc(C(F)(F)F)cc2Cl)ccc1[N+](=O)[O-]` (stereo not given), the AC50 was 10.3 µM (active).

As to `CC(C)Oc1cccc(NC(=O)c2ccccc2C(F)(F)F)c1`, the AC50 is 4.95 µM (active).

Consider `CCCCC(O)(Cn1cncn1)c1ccc(Cl)cc1Cl` (stereo not given), for which the AC50 is 1.9 µM (active).

Consider `Nc1c(Cl)c(F)nc(OCC(=O)O)c1Cl`, for which the compound was called inactive.

Regarding `COP(=S)(OC)Oc1ccc([N+](=O)[O-])c(C)c1`, the AC50 is 0.692 µM (active).

For the compound `CC(C)=CC1C(C(=O)OCc2coc(Cc3ccccc3)c2)C1(C)C` (stereo not given), the AC50 is 5.63 µM (active).

As for `CCOP(=O)(OCC)Oc1nc(Cl)c(Cl)cc1Cl`, the AC50 was 0.405 µM (active).

For `N#CN=C1SCCN1Cc1ccc(Cl)nc1`, the concentration at half-maximal activity (AC50) was 11.6 µM (active).

(Values after PubChem BioAssay (EPA / NIEHS).)
